A selection: hits, their analogues and other compounds. The true share with any hit is near 22%.
Pf growth 96h: P. falciparum growth inhibition at 96 hour, primary screen for plastid delayed-death inhibitors. P. falciparum luciferase reporter growth, 96 h. Potency, µM (doses to about 28.7 µM), for the others: at the highest dose activity change, negative = inhibition, hits mostly inhibitors. 320,000 tested, 6.9% active; also: potency is read from the fitted curve at half-maximal effect; % is scaled to controls: 0 for no effect and ±100 for the full control effect
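Parasite growth measured via integrated firefly luciferase reporter in P. falciparum. Infected erythrocytes at 2% hematocrit, 0.05% parasitemia final were treated 96 hours at 37 C under 5% CO2, and luminescence was read.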
Shiga inhibitor: blocks Shiga toxin action in Vero cells. AID 2315. Vero cells, Shiga toxin protein synthesis inhibition reporter. 290,000 tested, 9.2% active. inhibition, % at 38.7 µM; in the data active = inhibition mostly above about 28%, no sharp cut-off; inactive = mostly below about 43%; also: 0% is about no effect
Pf growth 48h: P. falciparum growth inhibition at 48 hours (one generation); P. falciparum luciferase growth in erythrocytes, 48 h; Potency, µM (titrated, usually from 28.7 µM), for inactives: at the top dose activity change, negative = inhibition, most hits filed as inhibitors; 310,000 tested, 5.9% active; also: potency is read from the fitted curve at half-maximal effect; % is scaled to controls: 0 for no effect and ±100 for the full control effect
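Parasite viability was followed by luminescence of a genomically integrated firefly luciferase. Cultures held 0.1% parasitemia at 2% hematocrit (final), incubated under 5% CO2 at 37 C.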
LmPK inhibitor: blocks Leishmania mexicana pyruvate kinase activity. Q27686. purified LmPK, Kinase-Glo ATP luminescence, 1 h. Potency, µM (highest dose often 57.5 µM), inactives show at the highest dose activity change, negative = inhibition, usual class: inhibitors. 290,000 tested, 0.37% active; also: potency is read from the fitted curve at half-maximal effect; % is scaled to controls: 0 for no effect and ±100 for the full control effect
Target sequence (Q27686 whole entry, looked up): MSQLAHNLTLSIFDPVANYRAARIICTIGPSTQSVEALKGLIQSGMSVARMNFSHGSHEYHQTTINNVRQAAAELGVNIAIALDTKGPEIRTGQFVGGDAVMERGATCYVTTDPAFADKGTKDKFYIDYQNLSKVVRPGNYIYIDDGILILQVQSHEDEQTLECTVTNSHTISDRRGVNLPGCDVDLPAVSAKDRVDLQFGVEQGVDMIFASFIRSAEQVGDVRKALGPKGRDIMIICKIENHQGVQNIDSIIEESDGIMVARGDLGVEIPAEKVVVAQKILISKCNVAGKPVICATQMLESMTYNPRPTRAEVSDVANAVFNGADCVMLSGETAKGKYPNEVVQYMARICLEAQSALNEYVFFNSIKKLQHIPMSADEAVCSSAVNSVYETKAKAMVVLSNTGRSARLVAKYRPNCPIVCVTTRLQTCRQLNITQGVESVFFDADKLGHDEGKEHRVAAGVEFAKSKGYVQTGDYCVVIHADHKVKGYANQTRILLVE
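Purified LmPK (0.1 nM) with 0.5 mM PEP and 0.1 mM ADP in imidazole buffer pH 7.2 with MgCl2/KCl, 1 h at room temperature. ATP formed was read by luciferase luminescence and normalized to no-enzyme and uninhibited controls.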
CHX counter: affects cycloheximide protein synthesis inhibition readout, counter-screen; 300,000 tested, 12% active; cell reporter, cycloheximide protein synthesis inhibition counterscreen; AID 2314; max response, %; in the data active = max response mostly above about 13%, no sharp cut-off; inactive = mostly below about 14%; also: read at 38.3 µM for the half of the compounds with a filed dose; 0% is about no effect
An asterisk follows results filed as active; i = inactive; ? = inconclusive; . = no result given; [ ] = dose if it differs, or a comment. Unless noted, calls follow the shape of the dose curve; as a rule, active = well fitted inhibition curve with a large enough effect; inconclusive = small, poorly fitted or top-dose-only effect, or another doubt; inactive = no such curve, though single readings can be large or run the other way.

SMILES	Pf growth 96h	Shiga inhibitor	Pf growth 48h	LmPK inhibitor	CHX counter
COCCNC(=O)CSc1nc2nn(-c3ccccc3)c(=O)c-2c2n1CCCCC2	?	-9	-19%	-6%	1
CCOC(=O)Cc1cc(=O)[nH]c(Nc2nc3ccccc3o2)n1	?	77*	?	3%	18
CC(C)c1c(C(=O)N/N=C2\CCc3ccccc32)nnn1-c1nonc1N	?	35	3%	-12%	-6
CCn1cc([N+](=O)[O-])c(C(=O)N2N=C(c3ccc4ccccc4c3)CC2c2cc(Br)ccc2O)n1 (centres undefined)	?	1	3.3µM*	4%	-1
Cc1c(-c2ccccc2)[n+](=O)c(-c2ccc(Cl)cc2)c(C)n1[O-]	?	-13	-3%	5%	-6
COc1ccc(C(=O)O/N=C(\N)Cc2cccs2)cc1OC	-26%	-19	?	-1%	-5
CN(CC(=O)Nc1ccccc1Cl)C(=O)c1ccc(N2C(=O)CCC2=O)cc1	12%	.	?	.	.
Cc1cc(C(=O)Nc2ccc([N+](=O)[O-])cn2)cs1	122%	141*	100%	-5%	41*
O=C(CSc1ncnc2sc3c(c12)CCCC3)c1ccccc1	2%	15	4%	1%	1
COc1cc(-c2nc3cnccn3c2Nc2ccc(C)cc2)ccc1O	.	2	?	-1%	17
COc1ccccc1-c1c(C)nn2c(N3CCC(C(N)=O)CC3)cc(C)nc12	?	1	-27%	1%	-2
CC(C)c1nnc(NC(=O)C2CCN(C(=O)Nc3ccccc3)CC2)s1	-7%	7	-13%	-11%	4
CCN(CC)Cc1c(C(=O)N/N=C/c2cccc(OCc3cccc(Cl)c3)c2)nnn1-c1nonc1N	6%	19	-8%	6%	12
CN(C)c1ccc(C2CC(=O)C=C(Nc3ccccc3N)C2)cc1 (centres undefined)	28%	68*	32%	1%	40*
CCCn1c(NCc2cccc(OC)c2O)nc2ccccc21	107%	39*	12µM*	1%	28*
COC(=O)c1cc(C#N)c(SCc2ccccc2)nc1C	.	-21	9%	1%	9
CC(C)NC(=O)/C(C#N)=C/c1ccc2c(c1)OCCO2	13%	85*	-4%	-5%	22*
COc1ccc2nc(NC(=O)CSc3nc(SC)ns3)sc2c1	-10%	72*	48%	1%	47*
C/C(=C(/CCO)SS/C(CCO)=C(\C)N(C=O)Cc1cnc(C)nc1N)N(C=O)Cc1cnc(C)nc1N	?	.	-7%	.	.
O=C(NNC(=O)c1ccccc1)C(=O)N1CCCCC1	0%	15	20%	-7%	-2
CCOC(=O)C1C(=O)CC(C)(O)C(C(=O)OCC)C1c1cccc(OC(F)(F)C(F)F)c1 (centres undefined)	?	13	10µM*	0%	-2
Cc1ccc(NC(=O)c2cncc(Br)c2)nc1	162%	79*	102%	-4%	28*
COc1cc(-c2noc(C)c2C#Cc2ccccn2)cc(OC)c1OC	?	-2	5%	7%	-1
Cc1ccc2cc(C3CC(c4ccco4)=NN3S(C)(=O)=O)c(Cl)nc2c1 (centres undefined)	42%	-2	?	2%	8
COc1ccc(OCC(=O)N2N=C(C(F)F)CC2(O)C(F)F)cc1 (centres undefined)	-6%	-5	14%	-7%	-6
SMILES	Pf growth 96h	Shiga inhibitor	Pf growth 48h	LmPK inhibitor	CHX counter
Cc1ccc(-n2nc3ccc(N)cc3n2)cc1C	185%	.	0%	-9%	44*
CC(=O)NCCC(=O)N1CCCC(N2CCN(c3cccc(Cl)c3)CC2)C1 (centres undefined)	?	14	19%	-7%	11
Cc1c(C(=O)Nc2cc(F)ccc2F)sc2nc3n(c(=O)c12)CCCCC3	?	31	104%	1%	36*
CC1=NNC(=O)C1CCC(=O)N/N=C/C(Br)=C/c1ccccc1 (centres undefined)	?	-2	-17%	6%	15
O=C(NCc1ccc(-c2nc3ccccc3s2)cc1)c1ccc(Br)o1	-15%	40*	36%	-4%	28*
O=C(O)c1ccccc1Nc1cc(Cl)cc(Cl)c1	.	-1	.	.	-2
O=C(Nc1cc(Sc2ccccn2)cc([N+](=O)[O-])c1)c1ccc(Cl)cc1	?	57	?	0%	21*
O=C(O)/C=C/C(=O)Nc1cccnc1	-1%	-10	-3%	1%	-1
CCCNC(=O)c1cc(S(=O)(=O)N2CCCCC2)ccc1N1CCOCC1	-8%	.	?	.	.
CCc1ccc2[nH]c(=O)c(CN(Cc3ccc(F)cc3)C(c3nnnn3CCN3CCOCC3)C(C)C)cc2c1 (centres undefined)	75%	28*	19%	-3%	43*
Cc1nc(N)sc1N=Nc1ccc(F)cc1	?	62*	.	-1%	49*
Cc1nc(-c2ccccn2)nc(N2CCOCC2)c1Cl	2.3µM*	-6	?	-2%	7
CCN1CCN(C(=O)NC(C(=O)NC2C(=O)N3C(C(=O)O)=C(CSc4nnnn4C)CSC23)c2ccc(O)cc2)C(=O)C1=O (centres undefined)	-11%	14	6%	.	-1
c1ccc(-c2nnc(-c3ccccn3)c(-c3ccccn3)n2)nc1	?	17	?	2%	-4
CCS(=O)(=O)c1nc(S(=O)(=O)c2ccc(Cl)cc2)c(N2CCc3ccccc3C2)s1	2.9µM*	-2	9.3µM*	2%	-1
COc1ccccc1N1CCN(S(=O)(=O)c2ccc(Cl)s2)CC1	52%	27	-2%	-13%	16*
O=C(NCC1CCCO1)C(=O)NCC(c1ccco1)N1CCN(c2ccccc2)CC1 (centres undefined)	4%	-12	4%	7%	4
CCOC(=O)C1CCN(C(=O)COC(=O)CNC(=O)c2ccc(OC)cc2)CC1	13%	-5	?	1%	2
CCCn1cnc2cc(NCc3ccccn3)ccc21	-11%	85*	.	1%	37*
CCOc1cc(NC(=S)NCCc2ccccc2)c(OCC)cc1NC(C)=O	4%	-14	-7%	-1%	2
O=C1CNC(=O)/C(=C\c2ccccc2)N1	31%	-3	13%	3%	-1
CCN1/C(=C/C=C/c2oc3ccc(-c4ccccc4)cc3[n+]2CC)Oc2ccc(-c3ccccc3)cc21	-22%	-35	0.93µM*	-9%	-7
O=C(c1cccc(Br)c1)N1CCN(C(=O)N2CCOCC2)CC1	18%	6	7%	3%	-1
CCCN1C(=O)c2cc(C(=O)Nc3ccccc3OC)ccc2C1Nc1ccccc1OC (centres undefined)	?	18	10µM*	4%	-2
Cc1cc(NC(=O)CN(C)C)c([N+](=O)[O-])cc1C	54%	20	?	9%	15
CCCC1C(=O)Nc2ccccc2N1C(=O)c1ccc(C(C)(C)C)cc1 (centres undefined)	9.3µM*	17	?	0%	2
COC(=O)c1ccc(C(=O)OC)c(NC(=O)CS(=O)(=O)Cc2ccccc2)c1	5.2µM*	-8	6%	3%	-1
CCc1ccc(NC(=O)[C@H](C)NC(=O)C2CCN(C(=O)[C@@H](NC(=O)OC(C)(C)C)C(C)C)CC2)cc1	?	53	?	1%	14*

High-throughput results as filed in PubChem.
